As a reminder, the AC50 is the concentration giving half of the maximal activity seen.

The values below come from PubChem BioAssay (EPA / NIEHS).

What all share (details): mRNA level, 48 h; actives raise or lower the signal
Read-out in experiment [1]: Bcl-2 (BAD) gene, BAD (gene 572)
The experiment is described as follows: LTEA_HepaRG_BAD: Life Technologies and Expression Analysis (LTEA) Assay for Bcl-2 (BAD) gene using HepaRG (AID 2283469). In outline:
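HepaRG, 48 h exposure, 8-pt half-log curve from 100 uM in 0.5% DMSO, duplicates. Readout: TaqMan qRT-PCR for BAD mRNA, housekeeping-normalised (ACTB/GAPDH/POLR2A); gain or loss fitted against DMSO baseline.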

Read-out in experiment [2]: Bcl-2 (BAX) gene, BAX (gene 581)
The experiment is described as follows: LTEA_HepaRG_BAX: Life Technologies and Expression Analysis (LTEA) Assay for Bcl-2 (BAX) gene using HepaRG (AID 2283470). In outline:
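Cells were thawed, plated for 48 h, moved to serum-free induction medium and dosed for 48 h (highest concentration 100 uM, half-log steps, 0.5% DMSO). Total RNA was then analysed for BAX expression by qRT-PCR.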

Read-out in experiment [3]: adenosine kinase (ADK) gene, ADK (gene 132)
Nature of the experiment: LTEA_HepaRG_ADK: Life Technologies and Expression Analysis (LTEA) Assay for adenosine kinase (ADK) gene using HepaRG (AID 2283471). An outline of the steps:
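HepaRG (human liver), 48 h chemical exposure, 8-pt half-log series, top 100 uM, 0.5% DMSO vehicle. Readout: ADK mRNA by qRT-PCR vs housekeeping genes; bidirectional curve fit relative to DMSO baseline.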

Read-out in experiment [4]: Alpha-fetoprotein (AFP) gene, AFP (gene 174)
Nature of the experiment: LTEA_HepaRG_AFP: Life Technologies and Expression Analysis (LTEA) Assay for Alpha-fetoprotein (AFP) gene using HepaRG (AID 2283472). An outline of the steps: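 Chemicals were tested on differentiated HepaRG cells for 48 hours at eight concentrations up to 100 uM, with 0.5% DMSO as vehicle. AFP expression was then quantified by qRT-PCR and analyzed for gain or loss relative to DMSO.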

Read-out in another experiment: BCL2L11 (gene 10018)
The experiment is described as follows: LTEA_HepaRG_BCL2L11: Life Technologies and Expression Analysis (LTEA) Assay for Bcl-2 (BCL2L11) gene using HepaRG (AID 2283473). In outline: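 Differentiated human HepaRG cells were exposed 48 h in serum-free induction medium to eight half-log concentrations up to 100 uM in 0.5% DMSO, in duplicate. BCL2L11 mRNA was quantified by TaqMan qRT-PCR, normalized to ACTB, GAPDH and POLR2A; induction or repression fitted versus DMSO.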

Read-out in experiment [5]: Apolipoprotein A-V (APOA5) gene, APOA5 (gene 116519)
Nature of the experiment: LTEA_HepaRG_APOA5: Life Technologies and Expression Analysis (LTEA) Assay for Apolipoprotein A-V (APOA5) gene using HepaRG (AID 2283474). An outline of the steps: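 Differentiated HepaRG cells in serum-free induction medium, exposed 48 h in duplicate to eight half-log concentrations topping at 100 uM (0.5% DMSO). APOA5 mRNA by Fluidigm TaqMan qRT-PCR, normalized to ACTB, GAPDH and POLR2A; bidirectional fit versus DMSO.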

Read-out in experiment [6]: Apoptosis regulator Bcl-2 (Homo sapiens) (UniProt P10415)
The experiment is described as follows: LTEA_HepaRG_BCL2: Life Technologies and Expression Analysis (LTEA) Assay for Bcl-2 gene using HepaRG (AID 2283475). An outline of the steps:
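Plated human HepaRG cells are exposed to test chemicals for 48 h across eight concentrations from 100 uM downward in half-log steps (0.5% DMSO). BCL2 expression is then measured by qRT-PCR with housekeeping normalisation and fitted bidirectionally against vehicle.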

Read-out in a further experiment: Caspase-3 (Homo sapiens) (UniProt P42574)
Nature of the experiment: LTEA_HepaRG_CASP3: Life Technologies and Expression Analysis (LTEA) Assay for cysteine-aspartic acid protease (CASP3) using HepaRG (AID 2283477). In outline:
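Differentiated HepaRG cells, plated 48 h, were treated in duplicate in serum-free induction medium for 48 h with eight half-log concentrations up to 100 uM in 0.5% DMSO. CASP3 mRNA measured by qRT-PCR, normalized to ACTB, GAPDH, POLR2A.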

Read-out in experiment [7]: Cytochrome P450 (CYP24A1), CYP24A1 (gene 1591)
Nature of the experiment: LTEA_HepaRG_CYP24A1: Life Technologies and Expression Analysis (LTEA) Assay for Cytochrome P450 (CYP24A1) using HepaRG (AID 2283478). An outline of the steps:
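HepaRG cells plated 48 h, then exposed in duplicate in serum-free induction medium for 48 h to 8-point half-log series from 100 uM in 0.5% DMSO. CYP24A1 mRNA by Fluidigm qRT-PCR, normalized to ACTB, GAPDH, POLR2A; bidirectional fit versus DMSO.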

Read-out in experiment [8]: Cytochrome P450 (CYP1A2), CYP1A2 (gene 1544)
The experiment is described as follows: LTEA_HepaRG_CYP1A2: Life Technologies and Expression Analysis (LTEA) Assay for Cytochrome P450 (CYP1A2) using HepaRG (AID 2283479). An outline of the steps: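 Differentiated human HepaRG cells in serum-free induction medium exposed 48 hours in duplicate to 8 half-log concentrations from 100 uM, 0.5% DMSO. CYP1A2 mRNA quantified by qRT-PCR, normalized to ACTB, GAPDH and POLR2A; bidirectional fitting versus DMSO.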

Read-out in experiment [9]: cysteine-aspartic acid protease (CASP8), CASP8 (gene 841)
The experiment is described as follows: LTEA_HepaRG_CASP8: Life Technologies and Expression Analysis (LTEA) Assay for cysteine-aspartic acid protease (CASP8) using HepaRG (AID 2283480). An outline of the steps: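 qRT-PCR readout of CASP8 mRNA, normalized to three housekeeping genes, after 48 h chemical exposure of HepaRG cells; 8-point half-log series, top 100 uM, 0.5% DMSO vehicle. Bidirectional curve fitting against DMSO baseline.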

Read-out in experiment [10]: Cytochrome P450 (CYP2B6), CYP2B6 (gene 1555)
The experiment is described as follows: LTEA_HepaRG_CYP2B6: Life Technologies and Expression Analysis (LTEA) Assay for Cytochrome P450 (CYP2B6) using HepaRG (AID 2283481). An outline of the steps:
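Differentiated human HepaRG cells in serum-free induction medium, dosed in duplicate for 48 h over 8 half-log concentrations topping at 100 uM (0.5% DMSO). CYP2B6 mRNA measured by TaqMan qRT-PCR, normalized to ACTB, GAPDH, POLR2A; bidirectional fit versus DMSO.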

Read-out in experiment [11]: Cytochrome P450 2C19 (Homo sapiens) (UniProt P33261)
The experiment is described as follows: LTEA_HepaRG_CYP2C19: Life Technologies and Expression Analysis (LTEA) Assay for CYP2C19 using HepaRG (AID 2283482). In outline: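 Differentiated HepaRG cells in serum-free induction medium exposed 48 h in duplicate, 8 concentrations from 100 uM by half-log steps in 0.5% DMSO. CYP2C19 mRNA measured by TaqMan qRT-PCR, normalized to ACTB, GAPDH, POLR2A. Bidirectional fit versus DMSO.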

Read-out in the next experiment: CYP2C8 (gene 1558)
The experiment is described as follows: LTEA_HepaRG_CYP2C8: Life Technologies and Expression Analysis (LTEA) Assay for CYP2C8 using HepaRG (AID 2283483). An outline of the steps:
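HepaRG (human liver line), 48 h chemical exposure, 8-pt half-log series from 100 uM, 0.5% DMSO vehicle. Readout: CYP2C8 transcript by qRT-PCR, housekeeping-normalized. Bidirectional fit vs DMSO baseline.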

Read-out in another experiment: CYP2E1 (gene 1571)
Nature of the experiment: LTEA_HepaRG_CYP2E1: Life Technologies and Expression Analysis (LTEA) Assay for CYP2E1 using HepaRG (AID 2283485). In outline:
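Readout is qRT-PCR of CYP2E1 mRNA, normalized to three housekeeping genes and fitted bidirectionally against 0.5% DMSO. HepaRG cells were dosed 48 h at eight concentrations, highest 100 uM with half-log dilutions.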

Read-out in experiment [12]: Cytochrome P450 3A4 (Homo sapiens) (UniProt P08684)
The experiment is described as follows: LTEA_HepaRG_CYP3A4: Life Technologies and Expression Analysis (LTEA) Assay for CYP3A4 using HepaRG (AID 2283487). In outline:
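CYP3A4 transcript measured by TaqMan qRT-PCR and normalized to three housekeeping genes after 48 h chemical exposure of human HepaRG cells. Top concentration 100 uM, half-log steps, 0.5% DMSO vehicle; gain or loss fitted against DMSO baseline.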

Read-out in experiment [13]: DNA damage-inducible transcript 3 (DDIT3), DDIT3 (gene 1649)
Nature of the experiment: LTEA_HepaRG_DDIT3: Life Technologies and Expression Analysis (LTEA) Assay for DNA damage-inducible transcript 3 (DDIT3) using HepaRG (AID 2283488). In outline: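 Cells are human HepaRG liver cells treated for 48 h with eight half-log concentrations up to 100 uM in 0.5% DMSO. Transcript levels come from qRT-PCR normalized to three housekeeping genes, with activity fitted in both directions relative to vehicle.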

Molecules are shown by their SMILES. Active and inactive are the calls of the source. The calls were made as follows: active = hit-call score of the fitted dose curve at least 0.9, where 1 is the maximum; inactive = score below 0.9.

Chain of Caspase-3 (Homo sapiens) (P42574 whole entry, looked up): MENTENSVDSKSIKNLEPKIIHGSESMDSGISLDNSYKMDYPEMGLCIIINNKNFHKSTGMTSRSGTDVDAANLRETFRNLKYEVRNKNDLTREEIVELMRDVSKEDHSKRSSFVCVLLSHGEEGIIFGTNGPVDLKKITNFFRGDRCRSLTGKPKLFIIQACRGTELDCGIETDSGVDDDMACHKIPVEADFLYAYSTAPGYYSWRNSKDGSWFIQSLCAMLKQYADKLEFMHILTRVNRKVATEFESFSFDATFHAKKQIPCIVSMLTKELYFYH
Chain of Cytochrome P450 2C19 (Homo sapiens) (P33261 whole entry, looked up): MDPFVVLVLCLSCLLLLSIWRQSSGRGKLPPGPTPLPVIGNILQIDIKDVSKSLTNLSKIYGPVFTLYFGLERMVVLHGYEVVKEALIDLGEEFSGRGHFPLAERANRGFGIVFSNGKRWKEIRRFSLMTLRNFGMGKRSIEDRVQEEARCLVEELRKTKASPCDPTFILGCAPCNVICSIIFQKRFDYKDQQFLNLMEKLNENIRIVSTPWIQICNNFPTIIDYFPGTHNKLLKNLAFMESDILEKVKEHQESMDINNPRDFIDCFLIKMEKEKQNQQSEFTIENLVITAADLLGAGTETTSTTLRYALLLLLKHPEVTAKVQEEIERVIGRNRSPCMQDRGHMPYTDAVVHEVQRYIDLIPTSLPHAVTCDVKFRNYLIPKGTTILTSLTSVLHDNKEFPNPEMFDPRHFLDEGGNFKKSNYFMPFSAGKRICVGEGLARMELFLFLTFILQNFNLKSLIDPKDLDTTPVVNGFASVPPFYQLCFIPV
Chain of Apoptosis regulator Bcl-2 (Homo sapiens) (P10415 whole entry, looked up): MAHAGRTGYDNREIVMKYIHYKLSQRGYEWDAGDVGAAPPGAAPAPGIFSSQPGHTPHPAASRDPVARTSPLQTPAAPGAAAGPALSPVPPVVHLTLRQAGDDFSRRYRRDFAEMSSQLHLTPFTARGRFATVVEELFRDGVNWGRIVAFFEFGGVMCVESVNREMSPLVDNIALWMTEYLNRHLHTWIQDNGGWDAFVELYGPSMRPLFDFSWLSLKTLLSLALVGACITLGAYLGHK
Chain of Cytochrome P450 3A4 (Homo sapiens) (P08684 whole entry, looked up): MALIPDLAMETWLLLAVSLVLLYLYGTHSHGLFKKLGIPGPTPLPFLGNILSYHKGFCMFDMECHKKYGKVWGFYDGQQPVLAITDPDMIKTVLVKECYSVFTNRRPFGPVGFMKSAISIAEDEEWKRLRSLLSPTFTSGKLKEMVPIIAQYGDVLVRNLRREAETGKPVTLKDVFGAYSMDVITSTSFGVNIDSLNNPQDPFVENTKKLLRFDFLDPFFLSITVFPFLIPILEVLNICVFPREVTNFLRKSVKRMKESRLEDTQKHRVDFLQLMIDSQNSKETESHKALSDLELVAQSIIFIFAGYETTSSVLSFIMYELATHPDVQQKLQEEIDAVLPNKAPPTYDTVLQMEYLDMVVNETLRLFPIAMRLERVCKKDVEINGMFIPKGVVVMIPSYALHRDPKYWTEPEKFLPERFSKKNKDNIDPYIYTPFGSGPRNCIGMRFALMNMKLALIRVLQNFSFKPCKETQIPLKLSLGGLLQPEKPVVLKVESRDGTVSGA

As to `CCCCCOC(=O)COc1cc(N2C(=O)C3=C(CCCC3)C2=O)c(F)cc1Cl`, the molecule was classed as inactive (in experiment [1]; in experiment [2]; in experiment [3]; in [4]; with BCL2L11 (gene 10018); in [5]). The outcome (in experiment [6]; in the experiment with Caspase-3 (Homo sapiens); in [8]; in [9]; in [11]; in the experiment with CYP2C8 (gene 1558)) was inactive. Moreover, the outcome (with CYP2E1 (gene 1571); in [13]) was inactive. The results for the concentration at half-maximal activity (AC50) in experiment [7], in experiment [10] and in [12] were 0.00316 µM (active), 25.9 µM (active) and 28 µM (active), respectively.

`OB(O)O`: the molecule was classed as inactive (in [1]; in experiment [2]; in experiment [3]; in experiment [4]; in the experiment with BCL2L11 (gene 10018); in [5]). The outcome (in experiment [6]; in the experiment with Caspase-3 (Homo sapiens); in [7]; in [8]; in [9]; in [10]) was inactive. Further, the molecule was called inactive (in experiment [11]; in the experiment with CYP2C8 (gene 1558); with CYP2E1 (gene 1571); in experiment [12]).

In the case of `COC(=O)c1ccccc1C(=O)O`, the outcome (in experiment [1]; in [2]; in experiment [3]; in [4]; in the experiment with BCL2L11 (gene 10018); in experiment [5]) was inactive. Further, the call (in experiment [6]; with Caspase-3 (Homo sapiens); in [7]; in experiment [8]; in [9]; in experiment [10]) was inactive. Besides, the molecule was called inactive (in experiment [11]; in the experiment with CYP2C8 (gene 1558); in the experiment with CYP2E1 (gene 1571); in experiment [12]).

For `COc1c(Cl)ccc(Cl)c1C(=O)O`, the molecule was called inactive (in experiment [1]; in experiment [2]; in experiment [3]; in experiment [4]; with BCL2L11 (gene 10018); in experiment [5]). Also, the outcome (in experiment [6]; in the experiment with Caspase-3 (Homo sapiens); in [7]; in experiment [8]; in [9]; in experiment [10]) was inactive. For the same molecule, the result (in experiment [11]; with CYP2C8 (gene 1558); in the experiment with CYP2E1 (gene 1571); in experiment [12]) was inactive.

Turning to `O=C(O)c1ccccc1`, the result (in experiment [1]; in experiment [2]; in experiment [3]; in experiment [4]; with BCL2L11 (gene 10018); in experiment [5]) was inactive. The outcome (in experiment [6]; with Caspase-3 (Homo sapiens); in [7]; in experiment [8]; in experiment [9]; in experiment [10]) was inactive. For the same molecule, the outcome (in [11]; in the experiment with CYP2C8 (gene 1558); with CYP2E1 (gene 1571); in experiment [12]) was inactive.

Take `CSC(=O)c1cccc2nnsc12`: the molecule was classed as inactive (in experiment [1]; in experiment [2]; in [3]; in experiment [4]; in the experiment with BCL2L11 (gene 10018); in experiment [5]). The outcome (in [6]; in the experiment with Caspase-3 (Homo sapiens); in experiment [7]; in [8]; in experiment [9]; in experiment [10]) was inactive. Also, the call (in [11]; in the experiment with CYP2C8 (gene 1558); in the experiment with CYP2E1 (gene 1571); in [12]; in [13]) was inactive.

`O=C(Nc1ccc([N+](=O)[O-])cc1Cl)c1cc(Cl)ccc1O`: the AC50 in [1] is 3.89 µM (active); in experiment [2], 6.15 µM (active); in experiment [3], 3.07 µM (active); in experiment [4] it was 20.4 µM (active); in [5], 4.26 µM (active); in [6], 3.54 µM (active). The concentration at half-maximal activity (AC50) was 1.89 µM (active) with Caspase-3 (Homo sapiens); 0.744 µM (active) in experiment [8]; 12 µM (active) in experiment [9]; 3.89 µM (active) in experiment [10]; 2.22 µM (active) in [11]; 3.94 µM (active) with CYP2C8 (gene 1558). In addition, in the experiment with CYP2E1 (gene 1571), the AC50 was 2.07 µM (active). Also, the call in experiment [7] was inactive.

For `CCOC(=O)NCCOc1ccc(Oc2ccccc2)cc1`, the molecule was called inactive (in [1]; in [2]; in [3]; in the experiment with BCL2L11 (gene 10018); with Caspase-3 (Homo sapiens); in experiment [7]). Further, the outcome in experiment [9] was inactive. For the same molecule, the AC50 in [4] is 83.5 µM (active); in experiment [5], 85.8 µM (active); in experiment [6], 82.1 µM (active); in experiment [8], 84.5 µM (active); in experiment [10] it was 81.4 µM (active); in experiment [11], 81.6 µM (active). The AC50 with CYP2C8 (gene 1558) is 81.1 µM (active); in the experiment with CYP2E1 (gene 1571), 83.8 µM (active); in experiment [12], 87.8 µM (active).
